Activity calls are given as the source filed them.

Experiment [1] deals with PRMT1 (protein arginine N-methyltransferase 1). The experiment in a line: small molecules binding arginine methyltransferase PRMT1 – biochemical, small-molecule microarray, 635 nm fluorescence, primary screen (AID 1088).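 Further: binding of Prmt1 protein to compounds spotted on small-molecule microarray slides.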 Conditions: higher = more signal.
The nature of experiment [2]: growth effects on S. cerevisiae YJM789 – YJM789 clinical isolate, OD600, 24 h, basal, primary screen (AID 1089).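 Further: growth of clinical yeast isolate S. cerevisiae YJM 789 seeded 1000 cells per well; test concentration not given here.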 Particulars: higher = more signal, called active from +8 up or from −8 down.
Experiment [3] is described as follows: S. pombe growth modifiers, basal conditions – strain 972, OD600, 24 h, no modulator, primary screen (AID 1090).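 Further: basal condition with compound alone and no growth modifier present; test concentration not given here.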 Particulars: S. pombe 972 growth, higher = more signal, called active from +8 up or from −8 down.
A short description of experiment [4]: budding yeast growth modifiers under rapamycin – strain BY4716, OD600, 96 h, primary screen (AID 1091). Further: test concentration not given here. Particulars: S. cerevisiae BY4716 + rapamycin, higher = more signal, called active from +8 up or from −8 down.
For experiment [5], the target named is Torsin-1A-interacting protein 2 (Homo sapiens) (UniProt Q8NFQ8). The experiment in a line: small molecules binding lysate-expressed LULL1 – cell lysate, human LULL1 lysate, 635/667 nm fluorescence, primary screen (AID 1092).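 Further: probe is lysate of COS7 cells overexpressing human LULL1; score merges per-feature 667 nm fluorescence with signal-to-noise.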 Conditions: small-molecule microarray, hLULL1 lysate binding, 635 nm fluorescence; higher = more signal.
Chain of Torsin-1A-interacting protein 2 (Homo sapiens) (Q8NFQ8 whole entry, looked up): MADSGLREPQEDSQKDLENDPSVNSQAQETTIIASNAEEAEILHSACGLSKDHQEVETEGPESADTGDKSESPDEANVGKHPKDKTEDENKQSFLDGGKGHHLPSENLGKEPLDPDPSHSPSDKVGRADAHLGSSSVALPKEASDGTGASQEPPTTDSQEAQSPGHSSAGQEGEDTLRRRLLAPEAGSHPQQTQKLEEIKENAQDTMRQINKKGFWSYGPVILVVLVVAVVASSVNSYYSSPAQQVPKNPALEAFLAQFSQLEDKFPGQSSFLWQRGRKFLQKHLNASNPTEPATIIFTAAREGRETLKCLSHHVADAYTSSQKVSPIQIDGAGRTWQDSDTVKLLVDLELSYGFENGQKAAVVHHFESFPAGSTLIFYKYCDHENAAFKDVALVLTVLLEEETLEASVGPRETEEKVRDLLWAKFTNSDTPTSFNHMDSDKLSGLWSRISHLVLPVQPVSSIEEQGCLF
A short description of experiment [6]: optical density change of DRC41 E. coli – strain DRC41, OD650, 24 h, E. coli filamentation project, primary screen (AID 1093).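 Further: MC1000 strain lacking acrAB efflux and sulA so SOS filamentation is blocked; test concentration not given here.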 Particulars: E. coli DRC41 growth, higher = more signal, called active from +8 up or from −8 down.
Experiment [7] can be described thus: probe aLefty2 binding to arrayed compounds – biochemical, biotinylated probe, 635/667 nm fluorescence, primary screen (AID 1094).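 Further: score merges spot fluorescence near 667 nm with spot signal-to-noise ratio.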 Conditions: small-molecule microarray, higher = more signal.
Experiment [8] concerns Noggin (protein binding on small-molecule microarray). The experiment in a line: small molecules binding Noggin protein – biochemical, 635/667 nm fluorescence, primary screen (AID 1095).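 Further: score merges 667 nm feature fluorescence with signal to noise over triplicate slides.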 Particulars: 635 nm fluorescence, higher = more signal.
Experiment [9] deals with Neurogenic locus notch homolog protein 3 (Homo sapiens) (UniProt Q9UM47). The experiment in a line: small molecules binding NOTCH3 protein – biochemical, 635/667 nm fluorescence, primary screen (AID 1096). Particulars: small-molecule microarray, 635 nm fluorescence, higher = more signal.
Chain of Neurogenic locus notch homolog protein 3 (Homo sapiens) (Q9UM47 whole entry, looked up): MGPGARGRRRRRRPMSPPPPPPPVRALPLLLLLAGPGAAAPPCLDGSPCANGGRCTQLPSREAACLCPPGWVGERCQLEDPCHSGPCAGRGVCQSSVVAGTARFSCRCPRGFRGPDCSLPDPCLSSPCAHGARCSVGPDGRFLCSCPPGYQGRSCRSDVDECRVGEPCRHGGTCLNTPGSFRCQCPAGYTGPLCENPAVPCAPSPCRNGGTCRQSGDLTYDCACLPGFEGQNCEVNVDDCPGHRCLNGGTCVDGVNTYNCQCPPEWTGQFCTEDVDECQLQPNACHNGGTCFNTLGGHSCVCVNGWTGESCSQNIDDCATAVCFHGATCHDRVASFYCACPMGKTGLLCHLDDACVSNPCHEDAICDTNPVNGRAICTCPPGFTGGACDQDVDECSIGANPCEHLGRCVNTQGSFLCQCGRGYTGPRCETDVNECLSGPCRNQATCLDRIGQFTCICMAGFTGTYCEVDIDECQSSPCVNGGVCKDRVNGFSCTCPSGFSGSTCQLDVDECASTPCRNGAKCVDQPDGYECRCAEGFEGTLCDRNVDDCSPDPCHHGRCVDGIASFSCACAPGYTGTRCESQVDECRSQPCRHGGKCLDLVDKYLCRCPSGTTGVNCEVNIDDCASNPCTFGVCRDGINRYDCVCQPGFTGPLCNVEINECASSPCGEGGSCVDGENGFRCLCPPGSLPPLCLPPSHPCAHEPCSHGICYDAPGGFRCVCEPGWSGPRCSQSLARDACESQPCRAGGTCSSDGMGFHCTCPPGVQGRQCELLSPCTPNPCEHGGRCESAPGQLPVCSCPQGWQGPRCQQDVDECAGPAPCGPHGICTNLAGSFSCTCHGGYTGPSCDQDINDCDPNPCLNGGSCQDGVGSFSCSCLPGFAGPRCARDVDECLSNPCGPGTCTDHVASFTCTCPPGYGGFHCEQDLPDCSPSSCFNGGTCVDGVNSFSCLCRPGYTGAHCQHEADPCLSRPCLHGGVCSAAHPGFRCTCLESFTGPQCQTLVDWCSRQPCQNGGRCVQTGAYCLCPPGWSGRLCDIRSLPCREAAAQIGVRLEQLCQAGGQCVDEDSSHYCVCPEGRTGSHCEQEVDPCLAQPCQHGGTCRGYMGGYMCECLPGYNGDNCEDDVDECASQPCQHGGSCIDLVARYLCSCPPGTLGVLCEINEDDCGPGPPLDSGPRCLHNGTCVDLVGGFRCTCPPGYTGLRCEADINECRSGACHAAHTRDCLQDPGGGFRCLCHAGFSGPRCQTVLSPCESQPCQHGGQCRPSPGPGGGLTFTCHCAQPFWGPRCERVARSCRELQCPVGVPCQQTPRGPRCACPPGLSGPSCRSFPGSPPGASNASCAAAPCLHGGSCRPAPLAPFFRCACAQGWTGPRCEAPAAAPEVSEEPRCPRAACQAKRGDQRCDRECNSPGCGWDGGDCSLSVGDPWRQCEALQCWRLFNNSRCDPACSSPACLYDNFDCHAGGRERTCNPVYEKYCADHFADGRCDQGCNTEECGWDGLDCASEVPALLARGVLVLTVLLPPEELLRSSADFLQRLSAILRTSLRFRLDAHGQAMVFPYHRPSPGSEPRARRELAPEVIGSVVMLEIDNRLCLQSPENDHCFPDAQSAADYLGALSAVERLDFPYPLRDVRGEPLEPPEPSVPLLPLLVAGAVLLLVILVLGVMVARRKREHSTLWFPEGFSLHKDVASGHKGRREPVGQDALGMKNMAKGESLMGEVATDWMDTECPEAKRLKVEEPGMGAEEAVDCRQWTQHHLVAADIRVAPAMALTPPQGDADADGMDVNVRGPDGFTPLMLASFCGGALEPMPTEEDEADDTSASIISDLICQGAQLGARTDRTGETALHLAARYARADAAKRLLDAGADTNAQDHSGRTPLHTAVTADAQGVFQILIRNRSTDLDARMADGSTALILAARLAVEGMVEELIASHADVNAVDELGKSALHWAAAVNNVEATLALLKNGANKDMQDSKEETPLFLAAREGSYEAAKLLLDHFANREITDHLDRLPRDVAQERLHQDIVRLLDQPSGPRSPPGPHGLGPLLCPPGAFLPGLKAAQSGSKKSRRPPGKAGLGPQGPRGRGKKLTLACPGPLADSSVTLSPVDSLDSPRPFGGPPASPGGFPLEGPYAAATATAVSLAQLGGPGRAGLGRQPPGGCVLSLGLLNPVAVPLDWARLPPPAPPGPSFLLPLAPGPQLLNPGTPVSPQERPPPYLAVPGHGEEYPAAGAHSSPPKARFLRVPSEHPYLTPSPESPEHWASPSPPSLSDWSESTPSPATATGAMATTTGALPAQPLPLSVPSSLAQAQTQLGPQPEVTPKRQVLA
The nature of experiment [10]: probe aEGFR binding to arrayed compounds – biochemical, biotinylated probe, 635/667 nm fluorescence, primary screen (AID 1097).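 Further: probe is a biotinylated anti-EGFR antibody binding compounds printed on slides; score combines fluorescence near 667 nm and signal to noise of each spot.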 Conditions: small-molecule microarray, higher = more signal.
Experiment [11] relates to Plasmodium falciparum Sir2 (PF13_0152, Sir2A). The experiment in a line: Plasmodium falciparum Sir2A binding compounds – biochemical, small-molecule microarray, 635 nm fluorescence, primary screen (AID 1098).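 Further: score merges spot fluorescence intensity with its signal-to-noise ratio.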 Conditions: fluorescence 635 nm, higher = more signal.
Experiment [12] in a line: probe aDKK1 binding to arrayed compounds – biochemical, biotinylated probe, 635/667 nm fluorescence, primary screen (AID 1099).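 Further: score merges 667nm spot fluorescence with signal to noise across triplicate slides; reference of the scale not given here.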 Conditions: small-molecule microarray, higher = more signal.
Experiment [13] in a line: probe aCHRDL2 binding to arrayed compounds – biochemical, biotinylated probe, 635/667 nm fluorescence, primary screen (AID 1100). Conditions: small-molecule microarray, higher = more signal.
Experiment [14] is described as follows: change in splice reporter luminescence, either direction, cell-based, HEK293, spliceosome inhibition project, primary screen (AID 1101).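 Further: HEK293 cells carrying a splicing-competent luciferase reporter gene; test concentration not given here.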 Particulars: HEK293 splicing luciferase reporter, 24 h, higher = more signal, called active from +8 up or from −8 down. (In general: Reporter assays use an easily measured gene product as a stand-in for the process of interest.)

Experiment [15] addresses Fibroblast growth factor 10 (Homo sapiens) (UniProt O15520). The experiment in a line: compounds binding fibroblast growth factor 10 – biochemical, small-molecule microarray, 635 nm fluorescence, primary screen (AID 1102). Particulars: FGF10 binding, fluorescence 635 nm, higher = more signal.
Experiment [16] relates to glycogen synthase kinase-3 (GSK3A per assay name; protocol says GSK3B). The experiment in a line: compounds binding glycogen synthase kinase-3 – biochemical, small-molecule microarray, 635 nm fluorescence, GSK3A, primary screen (AID 1103). Further: the record names both GSK3A and GSK3B. Particulars: fluorescence 635 nm, higher = more signal.
For experiment [17], the target named is Epidermal growth factor receptor (Homo sapiens) (UniProt P00533). The experiment in a line: compounds binding epidermal growth factor receptor – biochemical, small-molecule microarray, 635 nm fluorescence, primary screen (AID 1104).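 Further: score merges 667 nm emission intensity with spot signal to noise over triplicate slides.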 Conditions: EGFR binding, higher = more signal.
Chain of Epidermal growth factor receptor (Homo sapiens) (P00533 whole entry, looked up): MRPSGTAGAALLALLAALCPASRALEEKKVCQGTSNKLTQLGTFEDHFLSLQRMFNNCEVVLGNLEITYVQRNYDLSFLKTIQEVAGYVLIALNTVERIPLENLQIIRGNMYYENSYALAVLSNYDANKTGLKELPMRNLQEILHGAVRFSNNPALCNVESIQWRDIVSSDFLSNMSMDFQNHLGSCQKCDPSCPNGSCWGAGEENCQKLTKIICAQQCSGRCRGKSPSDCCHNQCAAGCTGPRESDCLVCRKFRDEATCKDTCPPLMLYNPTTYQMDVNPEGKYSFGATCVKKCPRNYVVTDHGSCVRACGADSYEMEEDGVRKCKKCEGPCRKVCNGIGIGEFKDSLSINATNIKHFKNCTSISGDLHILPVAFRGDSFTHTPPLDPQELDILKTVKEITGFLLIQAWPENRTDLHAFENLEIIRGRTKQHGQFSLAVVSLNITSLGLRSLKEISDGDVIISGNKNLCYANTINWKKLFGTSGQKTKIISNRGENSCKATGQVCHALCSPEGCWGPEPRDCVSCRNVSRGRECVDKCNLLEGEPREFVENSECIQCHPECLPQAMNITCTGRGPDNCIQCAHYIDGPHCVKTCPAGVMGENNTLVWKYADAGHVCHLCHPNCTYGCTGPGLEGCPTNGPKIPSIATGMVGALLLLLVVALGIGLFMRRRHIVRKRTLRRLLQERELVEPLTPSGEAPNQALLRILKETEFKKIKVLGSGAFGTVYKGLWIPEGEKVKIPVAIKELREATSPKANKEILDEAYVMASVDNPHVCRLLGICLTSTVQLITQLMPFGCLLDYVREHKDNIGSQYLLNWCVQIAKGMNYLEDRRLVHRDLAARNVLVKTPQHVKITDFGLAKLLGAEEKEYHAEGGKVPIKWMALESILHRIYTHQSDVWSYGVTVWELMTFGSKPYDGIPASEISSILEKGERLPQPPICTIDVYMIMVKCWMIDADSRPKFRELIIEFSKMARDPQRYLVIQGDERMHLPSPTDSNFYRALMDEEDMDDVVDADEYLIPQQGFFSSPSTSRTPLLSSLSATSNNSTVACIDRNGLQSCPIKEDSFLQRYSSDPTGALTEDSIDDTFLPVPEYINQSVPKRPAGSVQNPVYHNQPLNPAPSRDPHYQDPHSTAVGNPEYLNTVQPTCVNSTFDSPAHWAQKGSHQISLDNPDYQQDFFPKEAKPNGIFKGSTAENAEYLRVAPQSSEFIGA
Experiment [18] deals with Follistatin-related protein 3 (Homo sapiens) (UniProt O95633). The experiment in a line: compounds binding follistatin-related protein 3 – biochemical, small-molecule microarray, 635 nm fluorescence, primary screen (AID 1105).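 Further: score merges emission near 667 nm and signal to noise per printed spot across three slides.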 Particulars: FSTL3 binding, higher = more signal.
Chain of Follistatin-related protein 3 (Homo sapiens) (O95633 whole entry, looked up): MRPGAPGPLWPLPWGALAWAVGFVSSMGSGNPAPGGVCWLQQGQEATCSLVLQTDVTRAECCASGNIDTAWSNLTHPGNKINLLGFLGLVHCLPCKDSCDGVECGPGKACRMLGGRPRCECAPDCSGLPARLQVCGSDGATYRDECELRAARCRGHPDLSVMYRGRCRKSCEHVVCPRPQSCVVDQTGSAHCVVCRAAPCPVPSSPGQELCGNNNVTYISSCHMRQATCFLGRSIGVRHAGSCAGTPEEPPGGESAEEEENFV
The target in experiment [19] is Dickkopf-related protein 1 (Homo sapiens) (UniProt O94907). The experiment in a line: small molecules binding DKK1 protein – biochemical, small-molecule microarray, 635 nm fluorescence scan, primary screen (AID 1106).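 Further: score merges emission near 667 nm with signal to noise over three replicate slides.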 Conditions: higher = more signal.
Chain of Dickkopf-related protein 1 (Homo sapiens) (O94907 whole entry, looked up): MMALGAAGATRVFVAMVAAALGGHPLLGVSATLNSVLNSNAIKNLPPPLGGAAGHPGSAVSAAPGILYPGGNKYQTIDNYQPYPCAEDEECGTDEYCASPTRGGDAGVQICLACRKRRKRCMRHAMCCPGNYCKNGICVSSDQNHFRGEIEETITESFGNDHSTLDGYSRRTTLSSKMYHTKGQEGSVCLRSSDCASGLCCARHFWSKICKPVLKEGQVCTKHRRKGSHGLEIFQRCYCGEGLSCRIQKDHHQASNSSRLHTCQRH
Experiment [20] deals with Inhibin beta A chain (activin A). The experiment in a line: small molecules binding activin A – biochemical, small-molecule microarray, 635 nm fluorescence scan, primary screen (AID 1107).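 Further: mouse activin A protein probed at 4.33 µg/mL on printed slides; score merges bound-protein fluorescence near 667 nm with spot signal-to-noise.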 Particulars: INHBA, higher = more signal.

Chain of Fibroblast growth factor 10 (Homo sapiens) (O15520 whole entry, looked up): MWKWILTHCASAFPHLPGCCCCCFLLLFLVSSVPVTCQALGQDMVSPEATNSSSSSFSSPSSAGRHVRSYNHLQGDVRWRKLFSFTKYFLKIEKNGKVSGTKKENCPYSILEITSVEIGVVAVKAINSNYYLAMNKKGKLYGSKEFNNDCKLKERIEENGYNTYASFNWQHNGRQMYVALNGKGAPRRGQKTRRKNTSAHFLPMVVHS

Consider `CCOC(=O)C1=CC[C@@H](c2ccccc2)N(S(=O)(=O)c2ccc(C)cc2)[C@H]1c1ccccc1`, for which the composite z-score in [1] turned out to be 0.0074; in experiment [5] it was 1.74; in experiment [7], 0.02; in experiment [8] it was 0.156; in experiment [9], 0.505; in experiment [10], 0.0515. In addition, the composite z-score in experiment [11] was 0.264; in experiment [12], 0.769; in experiment [13] it was 0.54; in experiment [15], 0.356; in experiment [16], 0.738; in [17], -0.404. For the same molecule, the composite z-score in [18] was 0.397; in [19], -0.187; in experiment [20], 0.903. In addition, the z-score is 0.181 (inactive) in experiment [2]; 1.88 (inactive) in experiment [3]; 3.8 (inactive) in experiment [4]; -0.794 (inactive) in experiment [6]; -0.387 (inactive) in experiment [14].
For `COc1cc(NN2C(C(O)c3ccco3)C=CC3C(=O)N(C)C(=O)C32)cc(OC)c1OC` (stereo not given), the composite z-score in experiment [1] was 0.865; in experiment [5] it was 0.873; in experiment [7], 0.413; in experiment [8], 0.382; in [9] it was -0.254; in experiment [10], 0.232. The composite z-score is 1.5 in experiment [11]; 0.88 in experiment [12]; 0.469 in [13]; 0.138 in experiment [15]; 1.1 in experiment [16]; -0.169 in experiment [17]. Further, the composite z-score worked out at 0.0253 in experiment [18], 0.216 in [19] and 0.752 in experiment [20]. The z-score in experiment [2] is -0.0402 (inactive); in [3], 1.06 (inactive); in experiment [4], 0.462 (inactive); in experiment [6], -1.87 (inactive); in [14], 0.579 (inactive).
Take `CS(=O)(=O)CCOC(=O)C1=CC(c2ccc(CO)cc2)=CC(C2CC2)N(Cc2sc3ccccc3c2Cl)C=C1C(=O)OCCS(C)(=O)=O` (stereo not given): the composite z-score in experiment [1] was 1.46; in experiment [5], 1.67; in experiment [7] it was 0.106; in experiment [8], 0.471; in experiment [9], 0.946; in experiment [10], -0.0188. The composite z-score in [11] was 0.677; in experiment [12], 0.251; in [13] it was 0.365; in [15], 0.686; in experiment [16] it was 0.519; in experiment [17] it was 0.645. Besides, the composite z-score in [18] came to 1.21; in experiment [19], 0.334; in experiment [20] it was 1.63. In addition, the z-score in experiment [2] is -0.348 (inactive); in experiment [3], -3.82 (inactive); in experiment [4], -1.23 (inactive); in experiment [6], -3.01 (inactive); in [14], 2.53 (inactive).
As to `CCOC(=O)C[C@H]1[C@H](OC(=O)c2cc3ccccc3oc2=O)[C@@H](NC(=O)c2ccc3ccccc3n2)c2cc(OCCCO)ccc2N1C(=O)Cc1ccc(OC)cc1`, the composite z-score was 1.45 in [1]; 1.33 in experiment [5]; -0.0391 in experiment [7]; 0.638 in [8]; 1.16 in experiment [9]; 0.104 in [10]. The composite z-score in [11] was 0.915; in experiment [12] it was -0.207; in [13], -0.427; in experiment [15] it was 1.01; in experiment [16] it was 1.06; in experiment [17] it was 0.442. Besides, the composite z-score in experiment [18] came out at 1.2; in experiment [19], 0.707; in [20], 0.288. For the same molecule, the z-score in experiment [2] is -0.136 (inactive); in [3], -0.163 (inactive); in [4], -0.617 (inactive); in experiment [6] it was 0.397 (inactive); in experiment [14], -0.362 (inactive).
Consider `CCOC(=O)C1=CC[C@@H](c2ccccc2F)N(S(=O)(=O)c2ccc(C)cc2)[C@H]1c1ccccc1`, for which the composite z-score in [1] was 1.12; in [5], 2.72; in [7] it was -0.0551; in experiment [8] it was 0.63; in experiment [9], 0.812; in [10], -0.101. The composite z-score was 0.441 in [11]; 0.128 in experiment [12]; -0.106 in [13]; 0.801 in [15]; 1.16 in [16]; 0.486 in experiment [17]. The composite z-score in [18] is 0.766; in [19], 0.253; in experiment [20] it was 0.713. Further, the z-score in experiment [2] is -0.0047 (inactive); in experiment [3] it was 1.29 (inactive); in [4], 0.151 (inactive); in experiment [6] it was -0.818 (inactive); in experiment [14], -1.12 (inactive).
